HT1080 IDH1KD tx = HT-1080 IDH1 knockdown cell toxicity (counter line). HT-1080 IDH1 knockdown viability, ATP luminescence, 48 h. Potency, µM (doses to about 46.1 µM), for inactives: at the highest dose activity, negative = toxicity, usual class: cytotoxic. 2% of 360,000 active. AID 686971;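 note: 0% = DMSO wells and -100% = cell-free medium wells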
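% activity derives from luminescence (CellTiter-Glo), normalised to DMSO and no-cell wells. HT-1080-IDH1KD cells, 750/well, had 48 h compound exposure at 37 °C.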
KB-V1 cytotox = KB-V1 MDR subline cytotoxicity; Potency, µM (highest dose often 46.1 µM), most hits filed as cytotoxic; 3.4% of 400,000 active; KB-V1 MDR cells viability, CellTiter-Glo, 72 h; note: % is set by controls: 0 for no effect and ±100 for the full control effect; nearly all actives have a fitted effect of over 60% in size
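qHTS viability screen in drug-selected KB-V1 MDR cells: 72 h compound treatment at 37 degrees C, ATP luminescence end point.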
SW480 rerep = inducers of DNA re-replication in SW480 colon cancer cells; SW480 DNA re-replication, Hoechst DNA content imaging, 48 h; Potency, µM (highest dose often 46.1 µM), inactives show at the top dose re-replication activation, hits mostly activators; 1.8% of 340,000 active; note: % of control where 0% means no effect; nearly all actives have a fitted effect of over 55% in size
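SW480 cells exposed to compounds for 48 hr at 37 C, 5% CO2, then Hoechst-stained 40 min. Nuclear DNA content imaged by fluorescence scanning (405 nm excitation, 500-530 nm emission); re-replication scored as increased high-intensity nuclei.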
MCF10A rereplic = DNA re-replication induction in MCF 10a cells; Potency, µM (top dose mostly 46.1 µM), for inactives: at the top dose activity, positive = re-replication, usual class: activators; MCF 10A DNA re-replication, Hoechst nuclear intensity, 48 h; 2.9% of 350,000 active; note: % of control where 0% means no effect; nearly all actives have a fitted effect of over 50% in size
HT1080-NT tox = kills 2HG-producing HT-1080-NT fibrosarcoma cells; 1.6% of 360,000 active; Potency, µM (top dose mostly 46.1 µM), without a hit: at the top dose activity, negative = less viability, usual class: cytotoxic; HT-1080-NT fibrosarcoma viability, CellTiter-Glo ATP luminescence, 48 h;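 note: NT is the 2HG producing partner of a matched IDH1 knockdown line; 0% = DMSO-treated cells and -100% = media-only wells without cells; nearly all actives have a fitted effect of over 55% in size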
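A 48-hour cytotoxicity screen used HT-1080-NT cells plated 2 hours before compound delivery. ATP-based CellTiter-Glo luminescence measured viability, normalized to DMSO and no-cell controls.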
KB-3-1 cytotox = KB-3-1 parental cell cytotoxicity | KB-3-1 viability, CellTiter-Glo ATP luminescence, 72 h | Potency, µM (series often up to 46.1 µM), usual class: cytotoxic | 1.4% of 400,000 active; note: % is set by controls: 0 for no effect and ±100 for the full control effect; nearly all actives have a fitted effect of over 60% in size
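Parental KB-3-1 viability, qHTS format: 72 h compound exposure, 37 °C; CellTiter-Glo; media-only wells and DMSO plates as controls; concentration-effect fits on corrected data.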
* marks the source's active call; other numbers are inactive results; i = inactive; ? = inconclusive; · = no result shown; ! = not active in a repeat. Shown are actives, neighbours in structure and some others; about 7.9% of the full set was active somewhere. Calls come from the whole dose curve; as a rule, active = well fitted curve in the direction sought with a large enough effect; inconclusive = small, poorly fitted or top-dose-only effect, or another doubt; inactive = no such curve, though single readings can be large; an effect the other way counts as inactive or inconclusive. Potency is the fitted concentration of half-maximal effect.

SMILES	HT1080 IDH1KD tx	KB-V1 cytotox	SW480 rerep	MCF10A rereplic	HT1080-NT tox	KB-3-1 cytotox
COc1ccc(CCc2cc(OC)cc(=O)o2)cc1	5%	i	-5%	-1%	4%	i
Cc1ccccc1NC(=O)c1ccc([N+](=O)[O-])o1	26µM*	i	?	15µM*	-25%	i
Cc1ccc(-c2noc(CCC(=O)N(C)c3ccccc3C)n2)cc1	-3%	13µM*	4%	3%	-4%	?
COc1ccc(C(C(=O)NC(C)(C)C)n2c(=O)c(-c3ccco3)nc3ccccc32)cc1 (stereo not given)	?	?	·	·	-21%	?
CCCc1cc(NCC2CCCO2)n2c(nc3ccccc32)c1C#N (stereo not given)	-19%	?	?	16µM*	-4%	i
O=C(NC1CCCCCCC1)c1cc(F)c(F)cc1Cl	-6%	i	?	39%	-4%	i
COc1cc(/C=N/NC(=O)/C(=C/c2ccccc2)CCO)ccc1O	4%	i	?	-1%	11%	i
CC(C)c1nc(N2CCN(C(=O)c3ccccc3)CC2)c(C#N)c2c1COC(C)(C)C2	9%	?	17%	?	15%	?
CC1(C)CC[C@]2(C(=O)n3ccnc3)CC[C@]3(C)[C@H](C(=O)C=C4[C@@]5(C)C=C(C#N)C(=O)C(C)(C)[C@@H]5CC[C@]43C)[C@@H]2C1	3.7µM*	?	?	0.52µM*	4.1µM*	?
CCC(C)NC(=O)CSc1ccc(S(=O)(=O)N(C)C2CCCCC2)cn1 (stereo not given)	9%	12µM*	-3%	8%	4%	i
O=c1c(-c2ccc([N+](=O)[O-])cc2)coc2c(O)c(O)ccc12	?	?	13µM*	7%	-37%	i
CN1CCN(C(c2ccccn2)c2cc(Cl)c3cccnc3c2O)CC1 (stereo not given)	?	i	?	15%	-24%	i
CS(=O)(=O)c1ccccc1C(=O)Nc1ccc(-c2nc3ccccc3[nH]2)cc1	0%	i	6%	-4%	3%	i
CC1=C(C(=O)N(C(C)C)C(C)C)CC(CC(=O)NCc2cccc3ccccc23)C(=O)N1Cc1ccc(C(C)(C)C)cc1 (stereo not given)	?	?	·	·	?	23µM*
CC(=O)Nc1cccc(-c2ccnc3c2CC(C(=O)Nc2ccc(F)c(Cl)c2)O3)c1 (stereo not given)	?	i	·	·	?	i
NC1=NC(=Nc2ccc(Br)cc2)c2ccccc21	13µM*	i	-2%	?	23µM*	?
CCCOc1ccc(C(=O)NNC(=S)NC(=O)c2cccs2)cc1	21µM*	?	?	-5%	?	?
COc1ccc(/C=N/NC(=O)c2ccc(CN3C(=O)c4cccc5cccc3c45)cc2)cc1O	-4%	i	-84%	16µM*	?	i
CCc1ccccc1NS(=O)(=O)c1ccc2[nH]cc(C(=O)NC3CCCC3)c(=O)c2c1	18µM*	?	-245%	?	?	15µM*!
CCN(CC)c1ccc(/C=C/c2ccc3ccccc3n2)cc1	·	?	·	·	·	2.3µM*
COc1ccc(NS(=O)(=O)c2cc3c(cc2C)N(C(C)=O)CCO3)c(OC)c1	0%	i	-12%	-14%	18%	i
Nc1nnc(SCC(=O)NCCNC(=O)CSc2nnc(N)s2)s1	1%	i	-1%	-3%	-2%	i
CN(C(=O)c1ccc(NC(=O)Cc2ccc([N+](=O)[O-])cc2)cc1)C1CCCC1	-3%	i	-5%	12%	-1%	i
C[C@@H]1CN([C@H](C)CO)C(=O)CCCn2cc(nn2)CO[C@H]1CN(C)C(=O)C1CCCCC1	11%	i	·	·	19%	i
Cc1ccc(C[n+]2cc(-c3ccc(Cl)cc3)n3c2CCC3)cc1	-19%	?	2%	11%	-23%	6.5µM*
CCN1CC2=C(OC(N)=C(C#N)C2c2cccs2)/C(=C\c2cccs2)C1 (stereo not given)	?	i	0%	0%	22µM*	i
COc1ccccc1[C@@H]1C(c2ccccc2)=NN(c2ccccc2)[C@H]1C(=O)N1CCOC1=O	-4%	i	?	?	-6%	i

Assay outcomes deposited in PubChem by National Center for Advancing Translational Sciences (NCATS).
